Results filed as inconclusive are left out. A call without a number means that no potency is given here. Active and inactive are the calls of the source. Calls come from the whole dose curve; as a rule, active = well fitted activation curve with a large enough effect; inconclusive = small, poorly fitted or top-dose-only effect; inactive = no such curve, though single readings can be large or run the other way.
Assay: Activators of T cell receptors: Hit Validation
Conditions: primary human leukocytes, cytokine release by HTRF, 48 h, TCR-stimulated with anti-CD3 beads; series mostly up to 46.1 µM
Summary of the method: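 Readout is IL-2 secretion by HTRF, measured after 48 hr in which primary human leukocytes received compound together with a-CD3 beads as the only TCR stimulus.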
Potency is the fitted concentration of half-maximal effect.

| SMILES | Potency |
| --- | --- |
| CC(C)CSc1nc2c(c(=O)[nH]c(=O)n2C)n1CC(O)COc1cccc2ccccc12 (stereo unspecified) | inactive |
| CC1CCN(CCNC(=O)C2CCN(S(=O)(=O)c3cccc4nsnc34)CC2)CC1 | inactive |
| Cc1noc(C)c1C(=O)OC(C)C(=O)N1CCc2ccccc21 (stereo unspecified) | inactive |
| COc1ccc(S(=O)(=O)N2CCN(C(=O)CCc3c[nH]c4ccccc34)CC2)cc1 | inactive |
| CCOc1ccc(C(=O)N(CN2CCCC2=O)c2cccc(Cl)c2)cc1 | inactive |
| COc1cc(OC)cc(C(=O)Nc2ccc(S(=O)(=O)N3CCOCC3)cc2)c1 | inactive |
| CCCc1nc2ccccc2c(=O)n1CCc1ccccc1 | inactive |
| Cc1ccc(S(=O)(=O)N(C)/N=C/C=C/c2ccccc2)cc1 | inactive |
| COc1cc(N)c(Cl)cc1C(=O)N[C@H]1CCN(CCCOc2ccc(F)cc2)C[C@H]1OC | inactive |
| Cc1ccc(S(=O)(=O)N2CCC(C(=O)NNC(=O)c3ccccc3O)CC2)cc1C | inactive |
| CC(C)c1nnc(SCC(=O)N2CCOCC2)n1C | inactive |
| CCN(CC(=O)Nc1ccccc1C(F)(F)F)C(=O)c1ccccc1Sc1ccccc1C#N | inactive |
| COc1ccc(NC(=O)C2CC(=O)N(Cc3ccco3)C2)cc1Cl (stereo unspecified) | inactive |
| Oc1ccccc1CN1CCCC(N2CCN(c3cccc(C(F)(F)F)c3)CC2)C1 (stereo unspecified) | inactive |
| Cc1ccc(C(CC(=O)O)Nc2nc(N3CCOCC3)nc(N3CCOCC3)n2)cc1 (stereo unspecified) | inactive |
| COc1cc(/C=C/C(=O)O)cc(OC)c1OC | inactive |

| SMILES | Potency |
| --- | --- |
| COc1cc(/C=C/C(=O)OCc2csc(CC(=O)Nc3ccc(C)cc3)n2)ccc1OCC#N | inactive |
| CCN(C(=O)CSc1nnc(C2CC2)n1-c1ccccc1)C1CCS(=O)(=O)C1 (stereo unspecified) | inactive |
| Cc1ccc(NS(=O)(=O)c2ccc(C)c(C(=O)NCC(c3ccccc3)N(C)C)c2)cc1 (stereo unspecified) | inactive |
| C=C(C)C(=O)OCC(C)C | inactive |
| COc1cccc(-n2c(SCC(=O)NC3CCS(=O)(=O)C3)nc3ccccc3c2=O)c1 (stereo unspecified) | inactive |
| CC[n+]1ccc(/C=C/c2ccc(N(C)C)cc2)c2ccccc21 | 4.45 µM (active) |
| COc1ccccc1N1CCN(C(=O)C2CCN(S(=O)(=O)c3ccccc3F)CC2)CC1 | inactive |
| CN(CC(=O)NCC(=O)Nc1ccc(F)cc1)C1CCS(=O)(=O)C1 (stereo unspecified) | inactive |
| Cc1ccc(NC(=O)C2CC(=O)N(Cc3ccco3)C2)cc1 (stereo unspecified) | inactive |
| COc1ccc(C(=O)/C=C(\C)Nc2ccc(NC(C)=O)cc2)cc1 | inactive |
| Cc1cc(C)c(-c2csc(NC(=O)C3=NN(c4ccccc4)C(=O)CC3)n2)c(C)c1 | inactive |
| CC1(NC(=O)CCNC(=O)c2ccc(C(C)(C)C)cc2)CCS(=O)(=O)C1 (stereo unspecified) | inactive |
| Cc1onc(-c2c(F)cccc2Cl)c1C(=O)Nc1sc2c(c1C(N)=O)CCC2 | inactive |
| CCC(=O)N1CCN(c2ccc(NC(=O)c3ccc([N+](=O)[O-])o3)cc2)CC1 | inactive |
| COc1ccc(-n2c(=O)c(CCC(=O)NCCc3ccccc3F)nc3ccccc32)cc1 | inactive |
